Compounds with a hit are over-represented: about 9.2% of the library has one in this group of screens.
ELG1 genotoxic: inducers of genotoxicity in HEK293T ELG1-luciferase cells; HEK293T ELG1-luciferase reporter, luminescence, 16 h; 1.3% of 330,000 active; Potency, µM (highest dose often 46 µM), without a hit: at the highest dose activity change, positive = activation, most hits filed as activators; also: % of control where 0% means no effect; nearly all actives have a fitted effect of over 60% in size
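HEK293T cells expressing luciferase-tagged ELG1 were exposed to compound or DMSO vehicle for 16 hr at 37 °C and 5% CO2. Luciferase activity was then measured with ONE-Glo after 30 min at room temperature.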
ELG1 repair inh: ELG1-dependent DNA repair inhibition | HEK293T ELG1-luciferase reporter, luminescence, 16 h; DNA damage induced by 5-fluorouridine | Potency, µM (series often up to 46.1 µM), without a hit: at the highest dose activity change, negative = inhibition, hits mostly inhibitors | 2.3% of 330,000 active | AID 504467; also: % is scaled to controls: 0 for no effect and ±100 for the full control effect; nearly all actives have a fitted effect of over 55% in size
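Step one: seed 2,000 cells per well. Step two: pin-transfer compound or DMSO alongside 5-fluorouridine. Step three: incubate 16 hr, 37 °C, 5% CO2. Step four: add ONE-Glo, wait 30 min, read luminescence.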
Rab9 promoter act: activators of Rab9 promoter | 2.8% of 320,000 active | Huh7 Rab9 promoter-luciferase reporter, luminescence, 24 h | AID 485297 | Potency, µM (top dose mostly 9.22 µM), for the others: at the top dose activation, negative = inhibition, hits mostly activators; also: % of control where 0% means no effect; nearly all actives have a fitted effect of over 60% in size
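Using Huh7 cells stably transfected with Rab9 promoter–luciferase, compounds were incubated 24 h at 37 °C, 5% CO2; luciferase luminescence was read 10 min after reagent addition.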
FLuc counter: inhibits or activates purified firefly luciferase, miR-21 counter-screen | purified FLuc, Km substrates, luminescence inhibition | 6.9% of 360,000 active | Potency, µM (series often up to 57.5 µM), without a hit: at the highest dose activity change, negative = inhibition, usual class: inhibitors | AID 588342;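 also: plate controls were vehicle for no effect and reference inhibitor for full effect; nearly all actives have a fitted effect of over 55% in size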
Target sequence (P08659 whole entry, looked up): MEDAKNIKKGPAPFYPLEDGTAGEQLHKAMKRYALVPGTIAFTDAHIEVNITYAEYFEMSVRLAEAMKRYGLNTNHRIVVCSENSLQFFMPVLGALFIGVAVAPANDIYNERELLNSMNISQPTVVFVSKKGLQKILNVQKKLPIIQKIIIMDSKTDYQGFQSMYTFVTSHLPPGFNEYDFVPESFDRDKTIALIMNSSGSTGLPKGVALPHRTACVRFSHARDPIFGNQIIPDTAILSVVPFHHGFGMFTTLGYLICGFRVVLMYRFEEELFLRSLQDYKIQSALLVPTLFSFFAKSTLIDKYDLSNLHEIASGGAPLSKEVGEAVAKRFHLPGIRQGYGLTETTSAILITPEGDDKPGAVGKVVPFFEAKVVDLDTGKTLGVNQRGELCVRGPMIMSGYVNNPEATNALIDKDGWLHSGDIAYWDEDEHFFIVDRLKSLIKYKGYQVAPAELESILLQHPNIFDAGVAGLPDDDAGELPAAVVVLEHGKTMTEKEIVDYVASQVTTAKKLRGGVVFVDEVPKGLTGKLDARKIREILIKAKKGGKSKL
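Purified P. pyralis luciferase (10nM final) with 10uM D-luciferin and 10uM ATP (Km levels) in 50mM Tris acetate pH 7.5, 10mM Mg acetate, 0.01% Tween-20, 0.05% BSA; qHTS 6-point titration, ~60 µM downward; luminescence read.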
NPC1 promoter act: activates the NPC1 promoter. Huh7 NPC1 promoter luciferase reporter, 24 h. 2.4% of 320,000 active. Potency, µM (highest dose often 9.22 µM), inactives show at the top dose activation, actives largely listed as activators. AID 485313; also: % of control where 0% means no effect; nearly all actives have a fitted effect of over 60% in size
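Huh7 cells stably carrying NPC1 promoter–luciferase, plated in Opti-MEM with 10% FBS for 2 h, were exposed to compound in DMSO for 24 h at 37 °C; luciferase reagent was added for 10 min and luminescence read.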
SMN2 splice enh: enhancers of SMN2 splice variant expression; HEK293 SMN2-luciferase splicing reporter, luminescence, 30-36 h; Potency, µM (series often up to 46.1 µM), without a hit: top-dose activity change, positive = activation, actives largely listed as activators; 2.8% of 210,000 active; AID 1458; also: % of control where 0% means no effect; nearly all actives have a fitted effect of over 55% in size
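HEK293 cells carry an SMN2 […]–luciferase reporter in which exon 7 inclusion puts luciferase in frame. Cells were plated 10-12 h before compound addition, then incubated 30-36 h at 37C. ONE-Glo luminescence was read; sodium butyrate at 4.5 mM final served as control.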
Starred values were filed as active, the others as inactive; ? = inconclusive; . = no result given. Calls follow the shape of the dose curve; as a rule, active = well fitted curve in the direction sought with a large enough effect; inconclusive = small, poorly fitted or top-dose-only effect, or another doubt; inactive = no such curve, though single readings can be large; an effect the other way counts as inactive or inconclusive. Potency is read from the fitted curve at half-maximal effect.

SMILES	ELG1 genotoxic	ELG1 repair inh	Rab9 promoter act	FLuc counter	NPC1 promoter act	SMN2 splice enh
CN1CCCN(C(=O)c2ccccc2Cl)CC1	-1.6%	1.0%	3.6%	-1.7%	-3.1%	.
O=C(Nc1nnc(Cc2ccccc2)s1)c1ccco1	16.4µM*	?	?	16.9µM*	?	?
Fc1c(F)c(F)c(CSc2nc3ccccc3[nH]2)c(F)c1F	?	?	5.1%	?	2.2%	-2.4%
CN(C)/C=N/c1nc(-c2ccc3c(c2)OCO3)cs1	?	?	3.55µM*	16.9µM*	3.98µM*	14.1µM*
Nc1nncn1C(=O)CCCOc1ccc(Cl)cc1Cl	3.1%	10.9%	0.9%	9.53µM*	-3.2%	-1.6%
COc1cccc(/C=N/NC(=O)c2ccccc2NC(=O)c2ccco2)c1OC	-2.2%	9.8%	-2.7%	10.7µM*	0.1%	.
Cc1cc(C)c(S(=O)(=O)Nc2nnc(C(C)C)s2)c(C)c1	-0.9%	-1.0%	-1.6%	4.4%	2.5%	.
COc1ccc(N(Cc2cc(=O)[nH]c3ccccc23)C(C)=O)cc1	-0.3%	-4.8%	1.0%	-2.8%	-1.3%	.
COc1ccc(NC(=O)CN2C(=O)NC3(CCCC3)C2=O)cc1Cl	0.0%	0.3%	2.2%	3.8%	1.0%	.
O=C(Cc1csc(NC(=O)Nc2ccc(Cl)cc2)n1)NCc1ccccn1	1.0%	?	?	1.07µM*	?	.
O=C(Nc1scc(-c2ccccc2)c1C(=O)O)c1ccccc1Cl	1.1%	0.0%	1.0%	?	-3.4%	.
O=C(N/N=C/C1CC=CCC1)c1ccc(O)cc1O (centres undefined)	0.3%	22.5%	3.0%	19µM*	-1.3%	3.5%
Cc1cccc(-n2ncc3c(Nc4ccc(C)c(Cl)c4)ncnc32)c1	.	.	.	-19.5%	.	.
COc1ccc(NC(=O)c2cnn(-c3ccc(C)cc3)c2-n2cccc2)cc1Cl	.	.	.	-10.7%	.	.
CC(=O)N1CCN(C(=O)c2ccc(-c3cccc(C(F)(F)F)c3)o2)CC1	2.9%	3.9%	-0.7%	-9.3%	-1.0%	.
COc1ccccc1N1CCN(C(=O)COc2ccc(Cl)cc2Br)CC1	-12.7%	?	3.9%	-9.9%	-4.6%	-3.8%
Cc1ccc2nc(NC(=O)COC(=O)c3ccncc3)sc2c1	?	?	?	8.49µM*	?	?
COc1ccccc1CC(=O)Nc1cccc(C(=O)Nc2nccs2)c1	-4.7%	16.4µM*	-5.1%	?	7.8%	.
COc1ccc(-c2csc(NC(=O)C3CC(=O)N(Cc4ccccc4)C3)n2)cc1OC (centres undefined)	-18.5%	11.6µM*	-10.7%	9.0%	1.0%	.
CCCCc1ccc(/C(C)=N/NC(=O)C2CCCC2)cc1	6.4%	12.8%	11.8%	-7.0%	2.4%	.
Cc1ccc(C)c2[nH]c(=O)c(CN(Cc3nnnn3C3CCCCC3)CC3CCCO3)cc12 (centres undefined)	-8.8%	?	7.2%	-6.5%	2.4%	1.0%
Cc1cc(C)n2ncc(/C(N)=N/OC(=O)c3ccccc3F)c2n1	?	?	?	12µM*	?	.
O=C(O)Cc1sc(Nc2ccc(F)cc2)nc1-c1cccs1	29.1%	?	?	16.9µM*	26.1%	.
CC(CC(=O)NCc1ccc(Cl)cc1)CC1=NS(=O)(=O)c2ccccc2N1 (centres undefined)	.	.	.	-9.9%	.	.
O=C(NN1C(=O)/C(=C/c2ccc(O)c([N+](=O)[O-])c2)SC1=S)c1ccccc1Cl	-5.9%	-18.0%	-0.5%	16.9µM*	-0.4%	-21.3%
COc1cc(/C=C2/CCC/C(=C\c3cc(O)c(OC)c(Cl)c3)C2=O)cc(Cl)c1O	-14.2%	14.6µM*	3.7%	?	1.9%	-76.1%
CCCCNC(=O)CCCN1C(=O)CCn2nc(-c3cccn3C)cc21	.	.	.	-0.6%	.	.
COc1ccc(-c2cn(CCN)c(-c3ccncc3)n2)cc1	1.2%	?	-0.7%	8.2%	-1.6%	.
